The values below come from ChEMBL document CHEMBL3988442, “University of Dundee, Small-Polar-MMV Screening Library” (2021).

For experiment [1], the target named is T1, Aspartate--tRNA(Asp/Asn) ligase (Mycobacterium tuberculosis (strain ATCC 25618 / H37Rv)) (UniProt P9WFW3). Note: in the data most compounds retested in dose-response had high values.
T1 sequence (whole entry): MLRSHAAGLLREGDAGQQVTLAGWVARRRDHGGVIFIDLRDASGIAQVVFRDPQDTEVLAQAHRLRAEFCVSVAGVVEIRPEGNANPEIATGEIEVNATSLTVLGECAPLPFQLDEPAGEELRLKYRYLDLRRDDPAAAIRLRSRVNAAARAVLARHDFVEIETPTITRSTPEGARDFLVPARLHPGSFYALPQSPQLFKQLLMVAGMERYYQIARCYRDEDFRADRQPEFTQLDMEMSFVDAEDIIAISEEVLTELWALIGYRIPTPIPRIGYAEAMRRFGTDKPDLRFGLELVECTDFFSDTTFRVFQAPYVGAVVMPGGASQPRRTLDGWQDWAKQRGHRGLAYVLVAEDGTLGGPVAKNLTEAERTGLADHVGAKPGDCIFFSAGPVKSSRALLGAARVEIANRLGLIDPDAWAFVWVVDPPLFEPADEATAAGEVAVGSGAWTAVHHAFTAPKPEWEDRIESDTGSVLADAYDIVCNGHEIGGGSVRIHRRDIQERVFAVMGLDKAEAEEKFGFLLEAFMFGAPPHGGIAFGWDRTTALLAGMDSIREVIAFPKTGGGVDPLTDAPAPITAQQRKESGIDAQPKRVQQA
Description: Assay for Asp RNA synthetase-1 from Mycobacterium tuberculosis. Type of experiment: functional. More on the design: scale not given: direction of the effect not stated beside the values. The conditions noted are these: 30 µM.

Experiment [2] concerns the target Shiga toxin 2 (Escherichia coli O157:H7) (UniProt P09385+P09386). Description: E. coli 0.157:H7 Shiga Toxin SOP - stx2 screening assay. The settings on record: 30 µM. In kind it is functional. Also noted: scale not given: direction of the effect not stated beside the values.

In the case of `CCSc1cc(C(=O)NCc2ccccc2O)ccn1`, the Percent Effect worked out at 2.33% in experiment [1] and 11.7% in experiment [2].
As for `Cc1ccc(OCCNC(=O)C(C)n2cncn2)cc1` (configuration not stated), the Percent Effect stood at 4.54% in experiment [1] and 4.25% in experiment [2].
Regarding `CC(NC(=O)NCc1cccc(N2CCCC2=O)c1)c1ccccc1` (configuration not stated), the Percent Effect in experiment [1] is -1.99%; in experiment [2] it was 21.2%.
The matching figures for `COCCc1noc(CN(C)C(=O)c2cccc(N3CCCC3=O)c2)n1`: 3.06% and 3.89%.
In the same order, the values of `COc1ccnc(N2CCN(C(=O)NCc3ccc(C)s3)CC2)n1` are -2.05% and 31.8%.
Take `COc1cccc(COCC(O)CN2CC(n3cccn3)C2)c1` (configuration not stated): the Percent Effect in experiment [1] is -2.41%; in experiment [2], 16.5%.
In the same order, the values of `CCn1cc2c(n1)CN(Cc1nccs1)CC2COCC1CC1` (configuration not stated) are 5.78% and -5.95%.
In the same order, the values of `COc1ncccc1CNC(=O)c1cccc(C)n1` are -1.63% and -24.7%.
As to `CCn1nnc2c1C(COC)CN(C(=O)Cc1cccs1)C2` (configuration not stated), the Percent Effect in experiment [1] is -8.15%; in experiment [2], -30.3%.
Regarding `Cc1cc(C)n(CC2CCCN2CC(=O)N(C)C)n1` (configuration not stated), the figures for the Percent Effect in experiment [1] and in experiment [2] were -2.12% and 10.1%, respectively.
In the same order, the values of `Cn1cc(CN2CCC3(CCCN3S(C)(=O)=O)CC2)cn1` are 5.38% and 4.5%.
The matching figures for `CN(Cc1ccco1)[C@@H]1CN(C(=O)c2ccnnc2)[C@@H]2CCCO[C@H]12`: -2.73% and -1.33%.
`COC(=O)c1cc(OCC2CCC2)cc(C(=O)N[C@H]2CC[C@H](O)CC2)c1`: the Percent Effect in experiment [1] was 9.23%; in experiment [2], -30.2%.
`CCOCCC(=O)N1CCCC(c2ncc[nH]2)C1` (configuration not stated): the Percent Effect in experiment [1] was -0.374%; in experiment [2], -22.5%.
Consider `N#CC1(C(=O)Nc2ccc(OC(F)F)cc2)CCCC1`, for which the Percent Effect in experiment [1] was 3.4%; in experiment [2], -2.03%.
Regarding `CSCC(=O)N1CCCN(c2ccccc2C)CC1`, the Percent Effect in experiment [1] was 0.55%; in experiment [2], -18.5%.
The matching figures for `Cc1nc(C)n(CC2CCCN(c3ncnc4ccsc34)C2)n1` (configuration not stated): 0.756% and 28.8%.
For the compound `Cc1cnn(CCC(=O)N2CCCC(c3cc(C(N)=O)[nH]n3)C2)c1` (configuration not stated), the Percent Effect in experiment [1] is -2.86%; in experiment [2], -13.8%.
The matching figures for `CC(OCC1CC1)C(=O)N1CCCN(Cc2cnn(C)c2)CC1` (configuration not stated): 1.41% and -83.1%.
In the same order, the values of `CC(=O)N1CC[C@H]2OCC[C@@H](C(=O)N3CCCCO3)[C@@H]2C1` are 0.958% and -16.9%.
Consider `Cc1ccc(Cl)cc1N1CCC(CNC(=O)CC(F)(F)F)C1` (configuration not stated), for which the Percent Effect is -1.19% in experiment [1] and -45.5% in experiment [2].
The matching figures for `COC(=O)c1cc(OCC2CCC2)cc(C(=O)N[C@@H]2CNCC[C@H]2O)c1`: 6.47% and -42.6%.
Regarding `CN(C)C(=O)N1C[C@@H]2CC[C@H](C1)N(Cc1ccc3nsnc3c1)C2`, the Percent Effect in experiment [1] is 6.27%; in experiment [2], -56.9%.
Regarding `CN(C)S(=O)(=O)N1C[C@@H](Oc2ccccn2)[C@H]2OCCC[C@H]21`, the Percent Effect was 2.06% in experiment [1] and -15.9% in experiment [2].
The matching figures for `Cc1nc(CCC(=O)NC2CCC2)cc(C2CCNCC2)n1`: 1.96% and -6.49%.
In the same order, the values of `CS(=O)(=O)NCC1CCCN(C(=O)c2ccc(Cl)o2)C1` (configuration not stated) are 1.23% and -7.98%.
Take `Cc1ccc(NS(=O)(=O)CC2=NC(=O)n3cccc3C2=O)cc1`: the Percent Effect in experiment [1] is -1.02%; in experiment [2] it was -73.8%.
As for `Cc1cccc(CN2CCc3nnc(CN4CCCC4=O)n3CC2)n1`, the Percent Effect in experiment [1] was -2.89%; in experiment [2] it was 3.17%.
The matching figures for `CO[C@@H]1CCN(C(=O)c2ccccn2)[C@H]1Cc1ccccc1`: 3.21% and 4.36%.
The matching figures for `Cn1cc(C(=O)N2CC[C@@H]3[C@@H]2CCN3Cc2cccc(F)c2)cn1`: -0.0764% and 0.579%.
`Cn1cccc1CN1CCC2(CCCN(C(=O)Cc3cccnc3)C2)C1` (configuration not stated): the Percent Effect in experiment [1] was 4.47%; in experiment [2], -14.5%.
As for `CCN1CCN(C2CCN(Cc3c(C)noc3C)CC2)C1=O`, the results for the Percent Effect in experiment [1] and in experiment [2] were -5.48% and -30.9%, respectively.
As for `CN(CCOc1cccc(CN)c1)C1CCOCC1`, the Percent Effect in experiment [1] is -0.881%; in experiment [2] it was -50.4%.
The matching figures for `CNS(=O)(=O)c1ccc(C(=O)N2CCCC2c2cnn(C)c2)o1` (configuration not stated): -2.58% and -29.3%.
`Cc1oc(C(=O)O)cc1S(=O)(=O)Nc1cc(Cl)ccc1F`: the Percent Effect in experiment [1] was -2.58%; in experiment [2] it was 17.5%.
The matching figures for `CCOc1cccc(C(=O)N2CCN(c3nccc(OC)n3)CC2)c1`: 7.36% and 22.4%.
In the same order, the values of `COCCn1c2c(ccc1=O)CC(NS(C)(=O)=O)CC2` (configuration not stated) are 2.72% and -20.6%.
The matching figures for `CC(C)(C)c1cnc(CN2CCC(c3ccnn3CCO)CC2)o1`: -2.6% and -1.72%.
On to `Cc1ccsc1CNC(=O)Cc1c(C)nc2c(c1C)c(=O)[nH]n2C`, for which the Percent Effect was -4.18% in experiment [1] and 23.7% in experiment [2].
The matching figures for `Cc1nnc(NCc2cccnc2N(C)C)c(C#N)c1C`: 0.728% and 0.124%.
In the same order, the values of `CC(CNC(=O)Nc1cn[nH]c1)N1CCOCC1` (configuration not stated) are 1.82% and 26.9%.
In the same order, the values of `CCc1n[nH]c(C2CN(C(=O)c3cnc[nH]3)CCO2)n1` (configuration not stated) are -1.76% and 27.7%.
With `CCCn1ncc(CN2C[C@@H]3CCCN3C[C@@H]2CCSC)c1C`, the Percent Effect in experiment [1] is -1.92%; in experiment [2], -13.3%.
In the same order, the values of `Cc1ccc(C)c(-n2ccc3nc(N4CCCC4)ncc3c2=O)c1` are -4.04% and -36.3%.
In the same order, the values of `O=C(c1cccn2ccnc12)N1CCCN(c2cccnn2)CC1` are 2.1% and 22.9%.
`Cn1nc2c(cc1=O)CN(CCc1nc3ccccc3c(=O)[nH]1)CC2`: the Percent Effect in experiment [1] worked out at 7.01%; in experiment [2] it was 2.17%.
The matching figures for `CC(C)Cc1cc(C(=O)NCCc2ccc(S(C)(=O)=O)cc2)[nH]n1`: 3.53% and -19.9%.
The matching figures for `Cc1nc(CN2C(=O)CCC23CCN(c2ncccn2)CC3)cs1`: 4.19% and -30.4%.
Consider `CCN1CCN(S(=O)(=O)c2cc(Cl)c(Cl)cc2C)CC1`, for which the Percent Effect in experiment [1] is -2.76%; in experiment [2], -10.7%.
In the same order, the values of `O=C(Nc1nccs1)NC1CCN(Cc2ccccc2)C1` (configuration not stated) are -1.92% and -17.1%.
The matching figures for `c1ccc(C(OCCNC2CCc3ncnn3C2)c2ccccc2)cc1` (configuration not stated): 2.94% and -14.7%.
